# Screens as filed in PubChem.
# A selection: hits, their analogues and other compounds. The true share with any hit is near 2.1%.
# mut p53 SMM = mutant p53 (human) binding; small molecule microarray binding, anti-GST fluorescence; calls only; 17,000 compounds, 0.4% hits; AID 624136;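 active = compounds whose four printed spots each glow above background more than chance allows, each with a p-value under 7%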
# Myc binder = c-Myc (human) binding. small molecule microarray, His-c-Myc binding, anti-His fluorescence. calls only. 17,000 compounds, 1.5% hits. AID 624141;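 active = spot fluorescence over background with P-value below 7% in all four replicate spots, showing protein binding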;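 note: score is binary with 100 for all four spots passing and 0 otherwise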
# STAT3 SMM = STAT3 (human) binding | AID 624138 | Small molecule microarray, His-STAT3 binding, anti-His fluorescence | calls only | P40763 | 17,000 compounds, 0.2% hits;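 active = compounds whose four printed spots each show fluorescence over background unusually high for their array block, chance value under 7%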
# Target sequence (P40763 whole entry, looked up): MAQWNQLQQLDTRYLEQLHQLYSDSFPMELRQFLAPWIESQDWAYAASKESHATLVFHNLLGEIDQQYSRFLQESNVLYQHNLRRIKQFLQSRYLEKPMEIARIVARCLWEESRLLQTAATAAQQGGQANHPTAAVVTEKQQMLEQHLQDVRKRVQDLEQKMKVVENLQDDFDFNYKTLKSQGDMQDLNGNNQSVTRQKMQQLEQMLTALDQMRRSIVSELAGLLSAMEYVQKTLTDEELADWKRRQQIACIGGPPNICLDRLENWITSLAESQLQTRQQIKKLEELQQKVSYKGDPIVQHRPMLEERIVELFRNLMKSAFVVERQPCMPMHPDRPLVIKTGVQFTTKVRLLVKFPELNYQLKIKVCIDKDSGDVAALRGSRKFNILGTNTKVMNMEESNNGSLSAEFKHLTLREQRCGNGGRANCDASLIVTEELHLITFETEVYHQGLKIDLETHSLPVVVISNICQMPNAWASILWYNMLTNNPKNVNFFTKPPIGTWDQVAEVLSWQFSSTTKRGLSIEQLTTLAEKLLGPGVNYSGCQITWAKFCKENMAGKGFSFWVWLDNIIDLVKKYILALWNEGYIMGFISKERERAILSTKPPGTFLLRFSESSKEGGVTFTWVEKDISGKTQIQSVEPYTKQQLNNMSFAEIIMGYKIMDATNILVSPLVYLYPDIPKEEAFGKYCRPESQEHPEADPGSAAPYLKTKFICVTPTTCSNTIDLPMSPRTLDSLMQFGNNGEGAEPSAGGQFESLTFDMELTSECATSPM
# NFkB binder = binders of human NF-kappa-B p105; Small molecule microarray, anti-His fluorescence binding; calls only; 17,000 compounds, 1.3% hits;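 active = spot fluorescence over background significantly raised, with a chance value under 7% in all four replicate spots of the compound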;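 note: probe protein is his-tagged human p50 processed subunit at 1 µg/ml; raw spot fluorescence signals with no normalization applied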
# * hit, by the source's call; i = inactive; + = active, no number.
SMILES,mut p53 SMM,Myc binder,STAT3 SMM,NFkB binder
Cc1noc(C)c1NC(=O)Nc1ccc2c(c1)C(=O)N([C@H](C)CO)C[C@H](C)[C@H](CN(C)C(=O)NC1CCCCC1)OCCCC[C@H](C)O2,i,i,i,i
Cc1cccc(CN(C)C[C@H]2OCc3cn(nn3)CCCC(=O)N([C@@H](C)CO)C[C@@H]2C)c1,i,i,i,i
C[C@H](CO)N1C[C@H](C)[C@@H](CN(C)S(=O)(=O)c2ccccc2)OCCCC[C@H](C)Oc2ccc(N(C)C)cc2C1=O,+,i,i,i
C[C@@H]1CN([C@H](C)CO)C(=O)c2cc(NC(=O)c3ccncc3)ccc2O[C@@H](C)CCCCO[C@H]1CN(C)C(=O)Nc1cccc2ccccc12,i,+,i,+
CCOc1ccccc1NC(=O)c1ccccc1N(C)S(=O)(=O)c1ccc(C)cc1,i,i,i,i
C[C@H]1CN([C@@H](C)CO)C(=O)Cc2cc(NC(=O)c3ccncc3)ccc2O[C@H]1CN(C)Cc1ccccc1,i,i,i,i
O=C(CSc1ncccc1C(=O)O)c1cccc([N+](=O)[O-])c1,i,+,i,i
C[C@@H]1CN([C@H](C)CO)C(=O)c2cc(NC(=O)Nc3ccc4c(c3)OCO4)ccc2O[C@@H]1CN(C)CC1CCCCC1,+,i,i,i
N#Cc1c(C(F)(F)F)cc(-c2cccs2)nc1SCC(O)COc1ccc(Cl)cc1 (centres undefined),i,i,i,i
C[C@@H]1CCCCO[C@@H](CN(C)C(=O)Nc2ccc(C(F)(F)F)cc2)[C@H](C)CN([C@@H](C)CO)C(=O)c2cc(NS(C)(=O)=O)ccc2O1,i,+,i,i
C[C@H](CO)N1C[C@H](C)[C@@H](CN(C)C(=O)CCC(F)(F)F)OCCCC[C@H](C)Oc2ccc(NC(=O)CCC(F)(F)F)cc2C1=O,i,i,i,i
C[C@@H]1CN([C@@H](C)CO)C(=O)c2cc(NC(=O)Nc3ccc(C(F)(F)F)cc3)ccc2O[C@@H](C)CCCCO[C@H]1CN(C)Cc1ccc(C(F)(F)F)cc1,i,i,i,+
CC(C)NC(=O)N(C)C[C@H]1OCCCC[C@H](C)Oc2ccc(NC(=O)Nc3ccc(C(F)(F)F)cc3)cc2C(=O)N([C@H](C)CO)C[C@H]1C,i,i,i,+
C[C@@H]1O[C@@H](O[C@H]2[C@H](O[C@H]3[C@H](O)[C@@H](C(=O)O)O[C@@H](O[C@H]4CC[C@@]5(C)C(CC[C@]6(C)C5CC[C@]57OC[C@@]8(CCC(C)(C)CC85)[C@H](O)C[C@]76C)C4(C)C)[C@@H]3O[C@@H]3O[C@H](CO)[C@@H](O[C@@H]4OC[C@@H](O)[C@H](O)[C@H]4O)[C@H](O)[C@H]3O)O[C@H](CO)[C@H](O)[C@@H]2O)[C@H](O)[C@H](O)[C@H]1O (some centres undefined),i,+,i,+
CC(C)NC(=O)Nc1ccc2c(c1)C(=O)N([C@@H](C)CO)C[C@H](C)[C@@H](CN(C)C(=O)Nc1ccccc1)OCCCC[C@@H](C)O2,i,+,i,+
COc1cc(OC)c(OC)cc1CN1CCN(Cc2ccccn2)CC1,i,+,i,i
C[C@@H]1CN([C@H](C)CO)C(=O)c2cccc(NS(=O)(=O)c3cccs3)c2O[C@H]1CN(C)Cc1ccc(C(F)(F)F)cc1,i,i,i,i
C[C@@H]1CN([C@@H](C)CO)C(=O)c2cc(NC(=O)Nc3ccc(F)cc3)ccc2O[C@@H](C)CCCCO[C@H]1CN(C)C(=O)Nc1cccc2ccccc12,i,i,i,i
C[C@@H]1CN([C@H](C)CO)C(=O)Cc2cc(NS(=O)(=O)c3cccs3)ccc2O[C@@H]1CN(C)Cc1ccccc1,i,i,i,i
CC(C)NC(=O)Nc1ccc2c(c1)C(=O)N([C@H](C)CO)C[C@H](C)[C@@H](CN(C)Cc1ccccc1)OCCCC[C@H](C)O2,i,i,i,+
CC(=O)Oc1ccc(NC(=O)COc2ccccc2)c(C(=O)O)c1,i,i,i,i
Cc1noc(C)c1NC(=O)Nc1cccc2c1O[C@H](CN(C)CC1CC1)[C@@H](C)CN([C@@H](C)CO)C2=O,i,i,i,i
C[C@H](CO)N1C[C@H](C)[C@H](CN(C)Cc2ccncc2)OCCCC[C@H](C)Oc2ccc(NC(=O)Nc3ccccc3)cc2C1=O,+,i,+,i
C[C@H](CO)N1C[C@H](C)[C@H](CN(C)Cc2ccccc2)OCCCC[C@H](C)Oc2ccc(NC(=O)CCCN(C)C)cc2C1=O,i,i,i,+
C[C@H](CO)N1C[C@H](C)[C@@H](CN(C)Cc2ccccc2)OCCCC[C@H](C)Oc2ccc(NC(=O)Nc3ccc4c(c3)OCO4)cc2C1=O,i,i,i,i
